# Hits are enriched below; roughly 3.4% of the tested compounds scored in any of these assays.
# FBW7 activator – FBW7 E3 ligase activators, primary screen, biochemical, AlphaScreen, human; 0.13% of 650,000 active; normalized activity (activation), % at 26.1 µM; AlphaScreen FBW7–phospho-cyclin E peptide binding, activator screen; in the data active means normalized activity above about 1.9%;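 further: purified mutant Fbw7 with reduced substrate affinity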
# TEAD-YAP block – TEAD-YAP interaction inhibition, primary screen, TEAD-YAP interaction inhibitor project, luminescence, HEK-TIYL cells. TEAD-Gal4/YAP UAS-luciferase luminescence. inhibition, % at 9.12 µM. 1.4% of 640,000 active; in the data active means inhibition above about 32%;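 further: 0% = median of test compound wells and 100% = reference inhibitor wells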
# MITF inh – MITF inhibitors, primary screen, biochemical, AlphaScreen, human. 0.91% of 650,000 active. inhibition, % at 2.6 µM. AID 1259374, 2018. Microphthalmia-associated transcription factor (Homo sapiens), O75030. AlphaScreen MITF homodimerization, bead proximity signal; in the data active means inhibition above about 50%;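 further: 0% = vehicle wells with protein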
# Target sequence (O75030 whole entry, looked up): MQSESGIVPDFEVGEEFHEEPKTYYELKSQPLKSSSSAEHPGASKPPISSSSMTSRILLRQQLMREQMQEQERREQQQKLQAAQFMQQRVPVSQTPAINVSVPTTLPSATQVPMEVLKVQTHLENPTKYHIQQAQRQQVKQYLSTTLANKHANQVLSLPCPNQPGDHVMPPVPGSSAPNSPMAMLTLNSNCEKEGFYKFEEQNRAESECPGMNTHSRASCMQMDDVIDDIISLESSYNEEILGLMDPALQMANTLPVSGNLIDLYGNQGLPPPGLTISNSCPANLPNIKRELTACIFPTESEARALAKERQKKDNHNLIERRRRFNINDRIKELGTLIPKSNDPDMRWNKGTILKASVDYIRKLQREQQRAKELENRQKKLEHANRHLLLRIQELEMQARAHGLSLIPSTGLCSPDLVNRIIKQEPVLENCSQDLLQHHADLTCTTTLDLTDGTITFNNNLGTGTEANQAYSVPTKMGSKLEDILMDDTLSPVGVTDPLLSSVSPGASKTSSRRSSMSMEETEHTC
# GPR151 ag – activators of human GPR151, primary screen, cell-based, PathHunter beta-arrestin, luminescence. G-protein coupled receptor 151 (Homo sapiens), Q8TDV0. PathHunter beta-arrestin GPR151 cells. activation, % at 11.2 µM. 1% of 650,000 active. AID 1508602, 2020; in the data active means activation above about 4.9%;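 further: 0% = median of compound wells and 100% = cells with positive control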
# * hit, by the source's call.
SMILES,FBW7 activator,TEAD-YAP block,MITF inh,GPR151 ag
O=C(CSc1nnc(-c2cccnc2)n1-c1ccccc1Cl)Nc1nccs1,0,39*,5,-1
O=C1CN(C(=O)c2cc([N+](=O)[O-])ccc2Cl)c2ccccc2N1,0,59*,-1,0
O=Cc1ccc(-c2ccc(C(=O)O)c(O)c2)o1,0,3,86*,-1
C=CCNCCOCCOc1ccc(C(C)(C)C)cc1C,0,0,9,-1
COc1ccc(CN2CCc3nnc(CCNC(=O)c4ccco4)n3CC2)c2ccccc12,0,7,-3,1
COc1ccc2oc(=O)c(-c3csc(Nc4ccccc4OC)n3)cc2c1,0,48*,-5,1
CN1C(=O)N(C)C(NNC(N)=S)C1NNC(N)=S (configuration not stated),0,88*,11,1
N#CC1=C(N)Oc2cc(N)ccc2C1c1cccnc1 (configuration not stated),0,3,-5,0
O=C(c1ccc([N+](=O)[O-])cc1)N1CCCc2ccccc21,0,-10,12,-1
